Where a name gives a salt, the structure may show the parent alone. ± gives the standard deviation of the averaged measurements.

From the supplement of paper PMC7393113 come the findings set out here.

The experiment deals with iBMDM (immortalised mouse bone-marrow-derived macrophages), LPS-stimulated. As to the kind of experiment: mitochondrial superoxide (MitoSOX fluorescence) fold increase over unstimulated control; higher = more LPS-induced mitochondrial ROS (less inhibition). Particulars: inhibitor concentration: 500 nM, LPS: 100 ng/ml. The method, boiled down: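 Immortalised mouse bone-marrow-derived macrophages in black 96-well plates were kept in phenol-red-free 1% FCS/DMEM for 20 h, pretreated 30 min with kinase inhibitors (500 nM), loaded with 1 μM MitoSox for 10 min and then given LPS (100 ng/ml). Fluorescence at excitation/emission 510/580 nm was read on a ClarioStar plate reader every 60 min for 4 h, with wells in triplicate. Mitochondrial superoxide is given as fold induction over untreated macrophages, averaged across replicates.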

Turning to `O=C1NC(=O)/C(=C/c2cccc(C(F)(F)F)c2)S1`, the mitochondrial superoxide is 1.27 ± 0.052 (time after LPS: 1 h), 1.35 ± 0.074 (time after LPS: 2 h) and 1.53 ± 0.05 (time after LPS: 4 h).

As for `C#Cc1cccc(Nc2ncnc3cc(OCCOC)c(OCCOC)cc23)c1` [Erlotinib HCl (OSI-744)], the mitochondrial superoxide is, setting by setting: (time after LPS: 1 h) 1.62 ± 0.033; (time after LPS: 2 h) 1.66 ± 0.076; (time after LPS: 4 h) 1.76 ± 0.048.

In the case of `Cc1cc(C)c(/C=C2\C(=O)Nc3ccccc32)[nH]1` [Semaxanib (SU5416)], the mitochondrial superoxide is, setting by setting: (time after LPS: 1 h) 1.19 ± 0.012; (time after LPS: 2 h) 1.22 ± 0.029; (time after LPS: 4 h) 1.3 ± 0.039.

For `CS(=O)(=O)c1cccc(CNc2nc(Nc3ccc4c(c3)CCC(=O)N4)ncc2C(F)(F)F)c1`, the mitochondrial superoxide is, setting by setting: (time after LPS: 1 h) 1.2 ± 0.044; (time after LPS: 2 h) 1.24 ± 0.056; (time after LPS: 4 h) 1.3 ± 0.014.

As for `N#CC1(c2ccc(NC(=O)c3cccnc3NCc3ccncc3)cc2)CCCC1` [Apatinib], the mitochondrial superoxide is, setting by setting: (time after LPS: 1 h) 1.09 ± 0.056; (time after LPS: 2 h) 1.18 ± 0.021; (time after LPS: 4 h) 1.36 ± 0.018.

As for `COC(=O)c1ccc2c(C(=Nc3ccc(N(C)C(=O)CN4CCN(C)CC4)cc3)c3ccccc3)c(O)[nH]c2c1` [Nintedanib (BIBF 1120)], the mitochondrial superoxide is, setting by setting: (time after LPS: 1 h) 1.43 ± 0.015; (time after LPS: 2 h) 1.5 ± 0.056; (time after LPS: 4 h) 1.72 ± 0.037.

Turning to `CC(C)(C)c1cnc(CSc2cnc(NC(=O)C3CCNCC3)s2)o1`, the mitochondrial superoxide runs as follows: (time after LPS: 1 h) 1.32 ± 0.035; (time after LPS: 2 h) 1.43 ± 0.017; (time after LPS: 4 h) 1.5 ± 0.14.

Turning to `O=C(Nc1cccc(Nc2ncc(Br)c(NCCc3cnc[nH]3)n2)c1)N1CCCC1`, the mitochondrial superoxide reads like this: (time after LPS: 1 h) 1.13 ± 0.088; (time after LPS: 2 h) 1.11 ± 0.043; (time after LPS: 4 h) 1.16 ± 0.04.

For `C=CCc1ccc(O)c(-c2ccc(O)c(CC=C)c2)c1` [Honokiol], the mitochondrial superoxide reads like this: (time after LPS: 1 h) 1.24 ± 0.031; (time after LPS: 2 h) 1.31 ± 0.1; (time after LPS: 4 h) 1.39 ± 0.096.

`CCCCOc1c(C(=O)c2c(F)cc(C)cc2F)c[nH]c2nncc1-2`: the mitochondrial superoxide is, setting by setting: (time after LPS: 1 h) 1.16 ± 0.027; (time after LPS: 2 h) 1.25 ± 0.066; (time after LPS: 4 h) 1.37 ± 0.036.

Take `NC1(Cc2ccc(Cl)cc2)CCN(c2ncnc3[nH]ccc23)CC1`: the mitochondrial superoxide runs as follows: (time after LPS: 1 h) 1.31 ± 0.037; (time after LPS: 2 h) 1.43 ± 0.058; (time after LPS: 4 h) 1.68 ± 0.021.

Consider `O=C1c2ccccc2-c2n[nH]c3cccc1c23`, for which the mitochondrial superoxide by setting is: (time after LPS: 1 h) 1.12 ± 0.027; (time after LPS: 2 h) 1.2 ± 0.15; (time after LPS: 4 h) 1.3 ± 0.13.

As to `COc1cc(Nc2ncc(F)c(Nc3ccc4c(n3)NC(=O)C(C)(C)O4)n2)cc(OC)c1OC`, the mitochondrial superoxide is, setting by setting: (time after LPS: 1 h) 1.1 ± 0.027; (time after LPS: 2 h) 1.14 ± 0.016; (time after LPS: 4 h) 1.28 ± 0.11.

Turning to `C[C@]1(O)C[C@@H](c2nc(-c3ccc4ccc(-c5ccccc5)nc4c3)c3c(N)nccn32)C1` [OSI-906 (Linsitinib)], the mitochondrial superoxide reads like this: (time after LPS: 1 h) 1.45 ± 0.18; (time after LPS: 2 h) 1.51 ± 0.21; (time after LPS: 4 h) 1.56 ± 0.19.

`Cc1c(Cn2c(C)nc3c(C(=O)O)cc(N4CCOCC4)cc32)cccc1C(F)(F)F`: the mitochondrial superoxide was 1.394 ± 0.013 (time after LPS: 1 h), 1.502 ± 0.0056 (time after LPS: 2 h) and 1.61 ± 0.048 (time after LPS: 4 h).

For `Cc1ccc(Nc2nccc(N(C)c3ccc4c(C)n(C)nc4c3)n2)cc1S(N)(=O)=O` [Pazopanib], the mitochondrial superoxide is, setting by setting: (time after LPS: 1 h) 1.19 ± 0.042; (time after LPS: 2 h) 1.13 ± 0.082; (time after LPS: 4 h) 1.26 ± 0.015.

As for `O=c1cc(N2CCOCC2)oc2c(-c3cccc4c3sc3ccccc34)cccc12`, the mitochondrial superoxide runs as follows: (time after LPS: 1 h) 1.31 ± 0.028; (time after LPS: 2 h) 1.4 ± 0.037; (time after LPS: 4 h) 1.55 ± 0.042.

Take `COc1cc2ncc(-c3ccccc3)nc2cc1OC` [Tyrphostin AG 1296]: the mitochondrial superoxide runs as follows: (time after LPS: 1 h) 1.469 ± 0.014; (time after LPS: 2 h) 1.47 ± 0.017; (time after LPS: 4 h) 1.58 ± 0.021.

Turning to `C=CC(=O)Nc1cccc(Nc2nc(Nc3ccc(N4CCN(C(C)=O)CC4)cc3OC)ncc2C(F)(F)F)c1`, the mitochondrial superoxide turned out to be 1.49 ± 0.069 (time after LPS: 1 h), 1.49 ± 0.063 (time after LPS: 2 h) and 1.65 ± 0.12 (time after LPS: 4 h).

Take `NC(=O)c1cnc(N[C@@H]2CCCC[C@@H]2N)nc1Nc1cccc(-n2nccn2)c1`: the mitochondrial superoxide reads like this: (time after LPS: 1 h) 1.38 ± 0.058; (time after LPS: 2 h) 1.57 ± 0.08; (time after LPS: 4 h) 1.71 ± 0.11.

On to `COc1ccc(COc2cc3oc(=O)c4cc(C(C)O)ccc4c3cc2OC)cc1` (configuration not stated) [Palomid 529 (P529)], for which the mitochondrial superoxide is, setting by setting: (time after LPS: 1 h) 1.1 ± 0.049; (time after LPS: 2 h) 1.25 ± 0.08; (time after LPS: 4 h) 1.41 ± 0.05.

As for `Cc1ccc(NC(=O)c2ccc(CN3CCN(C)CC3)cc2)cc1Nc1nccc(-c2cccnc2)n1` [Imatinib (STI571)], the mitochondrial superoxide reads like this: (time after LPS: 1 h) 1.28 ± 0.061; (time after LPS: 2 h) 1.39 ± 0.18; (time after LPS: 4 h) 1.49 ± 0.12.

Turning to `O=C1NC(=O)C(=Cc2ccc(-c3ccc(F)cc3)o2)S1` (stereo in doubt), the mitochondrial superoxide was 1.28 ± 0.044 (time after LPS: 1 h), 1.55 ± 0.089 (time after LPS: 2 h) and 1.65 ± 0.081 (time after LPS: 4 h).

Take `Cn1cnc(=N)c2[nH]cnc21` [3-Methyladenine]: the mitochondrial superoxide (time after LPS: 1 h) came out at 1.25 ± 0.078, the mitochondrial superoxide (time after LPS: 2 h) turned out to be 1.34 ± 0.12 and the mitochondrial superoxide (time after LPS: 4 h) is 1.58 ± 0.15.
